Test results published in paper PMC9911399, “Two distinct binding modes provide the RNA-binding protein RbFox with extraordinary sequence specificity”.
Positions count from the first letter of the chain named. In all, about 16,000 sequences were measured (“ka relative to ugcaugu”: median about 0.096, highest 2% from about 0.35 on). Only a selection was taken, and the highest values are over-represented in it overall.

T1: RBFOX1 RRM RbFoxmut (Fox-RRM*) (Homo sapiens, UniProt Q9NWB1 109-208, R118D;E147R;N151S;E152T)
T1 sequence: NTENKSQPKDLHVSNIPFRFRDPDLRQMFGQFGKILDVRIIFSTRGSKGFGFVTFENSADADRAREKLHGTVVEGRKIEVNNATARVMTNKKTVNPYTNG

B1: AAGCAAG (DNA:RNA)
RNA: GGGAGACCGGAAUUCAGAUUGUCCAAGCAAGUUAAAUCCCGUCGUAGCCACCA
DNA 1: CAATCTGAATTCCGGTCTCCC
DNA 2: TGGTGGCTACGACGGGATT
B2: UGCCAGG (DNA:RNA)
RNA: B1 RNA with A25U, A26G, G27C, A30G
DNA 1: CAATCTGAATTCCGGTCTCCC
DNA 2: TGGTGGCTACGACGGGATT
B3: UCCCAGC (DNA:RNA)
RNA: B1 RNA with A25U, A26C, G27C, A30G, G31C
DNA 1: CAATCTGAATTCCGGTCTCCC
DNA 2: TGGTGGCTACGACGGGATT
B4: AAUUCGA (DNA:RNA)
RNA: B1 RNA with G27U, C28U, A29C, A30G, G31A
DNA 1: CAATCTGAATTCCGGTCTCCC
DNA 2: TGGTGGCTACGACGGGATT
B5: GGUACUG (DNA:RNA)
RNA: B1 RNA with A25G, A26G, G27U, C28A, A29C, A30U
DNA 1: CAATCTGAATTCCGGTCTCCC
DNA 2: TGGTGGCTACGACGGGATT
B6: CCGCAUC (DNA:RNA)
RNA: B1 RNA with A25C, A26C, A30U, G31C
DNA 1: CAATCTGAATTCCGGTCTCCC
DNA 2: TGGTGGCTACGACGGGATT
B7: GCAUCUC (DNA:RNA)
RNA: GGGAGACCGGAAUUCAGAUUGUCCGCAUCUCUUAAAUCCCGUCGUAGCCACCA
DNA 1: CAATCTGAATTCCGGTCTCCC
DNA 2: TGGTGGCTACGACGGGATT
B8: GCAUAUC (DNA:RNA)
RNA: B7 RNA with C29A
DNA 1: CAATCTGAATTCCGGTCTCCC
DNA 2: TGGTGGCTACGACGGGATT
B9: GCGCAUC (DNA:RNA)
RNA: B7 RNA with A27G, U28C, C29A
DNA 1: CAATCTGAATTCCGGTCTCCC
DNA 2: TGGTGGCTACGACGGGATT
B10: GCAUCUU (DNA:RNA)
RNA: B7 RNA with C31U
DNA 1: CAATCTGAATTCCGGTCTCCC
DNA 2: TGGTGGCTACGACGGGATT
B11: CGCAUCU (DNA:RNA)
RNA: GGGAGACCGGAAUUCAGAUUGUCCCGCAUCUUUAAAUCCCGUCGUAGCCACCA
DNA 1: CAATCTGAATTCCGGTCTCCC
DNA 2: TGGTGGCTACGACGGGATT
B12: GGUACGA (DNA:RNA)
RNA: B11 RNA with C25G, C27U, U29C, C30G, U31A
DNA 1: CAATCTGAATTCCGGTCTCCC
DNA 2: TGGTGGCTACGACGGGATT
B13: ACUUUAC (DNA:RNA)
RNA: B7 RNA with G25A, A27U, C29U, U30A
DNA 1: CAATCTGAATTCCGGTCTCCC
DNA 2: TGGTGGCTACGACGGGATT
B14: GACGUGU (DNA:RNA)
RNA: B11 RNA with C25G, G26A, A28G, C30G
DNA 1: CAATCTGAATTCCGGTCTCCC
DNA 2: TGGTGGCTACGACGGGATT
B15: AGUGAAA (DNA:RNA)
RNA: B1 RNA with A26G, G27U, C28G, G31A
DNA 1: CAATCTGAATTCCGGTCTCCC
DNA 2: TGGTGGCTACGACGGGATT
B16: AGUUGGG (DNA:RNA)
RNA: B1 RNA with A26G, G27U, C28U, A29G, A30G
DNA 1: CAATCTGAATTCCGGTCTCCC
DNA 2: TGGTGGCTACGACGGGATT
B17: ACUUACC (DNA:RNA)
RNA: B7 RNA with G25A, A27U, C29A, U30C
DNA 1: CAATCTGAATTCCGGTCTCCC
DNA 2: TGGTGGCTACGACGGGATT
B18: GACUUUG (DNA:RNA)
RNA: B7 RNA with C26A, A27C, C29U, C31G
DNA 1: CAATCTGAATTCCGGTCTCCC
DNA 2: TGGTGGCTACGACGGGATT
B19: UCCUGUC (DNA:RNA)
RNA: B7 RNA with G25U, A27C, C29G
DNA 1: CAATCTGAATTCCGGTCTCCC
DNA 2: TGGTGGCTACGACGGGATT
B20: UGUUGUC (DNA:RNA)
RNA: B7 RNA with G25U, C26G, A27U, C29G
DNA 1: CAATCTGAATTCCGGTCTCCC
DNA 2: TGGTGGCTACGACGGGATT
B21: UGUCUUC (DNA:RNA)
RNA: B11 RNA with C25U, C27U, A28C, C30U, U31C
DNA 1: CAATCTGAATTCCGGTCTCCC
DNA 2: TGGTGGCTACGACGGGATT
B22: UGUCUGG (DNA:RNA)
RNA: B1 RNA with A25U, A26G, G27U, A29U, A30G
DNA 1: CAATCTGAATTCCGGTCTCCC
DNA 2: TGGTGGCTACGACGGGATT
B23: UGCUGUC (DNA:RNA)
RNA: B7 RNA with G25U, C26G, A27C, C29G
DNA 1: CAATCTGAATTCCGGTCTCCC
DNA 2: TGGTGGCTACGACGGGATT
B24: UGUCGUC (DNA:RNA)
RNA: B7 RNA with G25U, C26G, A27U, U28C, C29G
DNA 1: CAATCTGAATTCCGGTCTCCC
DNA 2: TGGTGGCTACGACGGGATT
B25: UGGUCUG (DNA:RNA)
RNA: B7 RNA with G25U, C26G, A27G, C31G
DNA 1: CAATCTGAATTCCGGTCTCCC
DNA 2: TGGTGGCTACGACGGGATT
B26: UGGUCGC (DNA:RNA)
RNA: B7 RNA with G25U, C26G, A27G, U30G
DNA 1: CAATCTGAATTCCGGTCTCCC
DNA 2: TGGTGGCTACGACGGGATT
B27: UGUCUUG (DNA:RNA)
RNA: B1 RNA with A25U, A26G, G27U, A29U, A30U
DNA 1: CAATCTGAATTCCGGTCTCCC
DNA 2: TGGTGGCTACGACGGGATT
B28: CCGAUCU (DNA:RNA)
RNA: B11 RNA with G26C, C27G
DNA 1: CAATCTGAATTCCGGTCTCCC
DNA 2: TGGTGGCTACGACGGGATT
B29: CACUUGA (DNA:RNA)
RNA: B11 RNA with G26A, A28U, C30G, U31A
DNA 1: CAATCTGAATTCCGGTCTCCC
DNA 2: TGGTGGCTACGACGGGATT
B30: CACUUAG (DNA:RNA)
RNA: B1 RNA with A25C, G27C, C28U, A29U
DNA 1: CAATCTGAATTCCGGTCTCCC
DNA 2: TGGTGGCTACGACGGGATT
B31: GAAAGCU (DNA:RNA)
RNA: B11 RNA with C25G, G26A, C27A, U29G
DNA 1: CAATCTGAATTCCGGTCTCCC
DNA 2: TGGTGGCTACGACGGGATT

These binders were tested against T1, RBFOX1 RRM RbFoxmut (Fox-RRM*) (assay: EMSA; HiTS-Eq, 1 nM pool, 10 min; buffer printed only for the single-RNA assays: 10 mM Tris pH 7.5, 150 mM NaCl, 3.4 mM EDTA, 0.001% NP-40, 30 C). Settings: tags: His6 N-terminal (pET28a); label: 5' 32P.
How it was run: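 Relative association constants, normalised to the cognate motif, were derived by comparing read counts of each RNA species with those of the control reaction. The RNA sequenced was the free fraction, separated by 8% native PAGE after a 10 min equilibration in 50 µL of 1 nM 5′-radiolabelled RNA (7 randomized nucleotides) with increasing concentrations of purified wild-type or mutant RbFox RRM.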

For B1, which binding signal is on record?
The binding signal was 0.103 KA relative to UGCAUGU.

For B2, which binding signal is on record?
Its binding signal is 0.0858 KA relative to UGCAUGU.

Which binding signal does the source give for B3 here?
The binding signal was 0.1 KA relative to UGCAUGU.

How did the binding signal turn out when B4 was run?
Its binding signal is 0.0737 KA relative to UGCAUGU.

B5 was tested. Which binding signal did it give?
Its binding signal is 0.112 KA relative to UGCAUGU.

Which binding signal does the source give for B6 here?
Its binding signal is 0.258 KA relative to UGCAUGU.

With B7 as the binder, how does the binding signal read?
Its binding signal is 0.135 KA relative to UGCAUGU.

B8 was tested. Which binding signal did it give?
Its binding signal is 0.073 KA relative to UGCAUGU.

B9 was tested. Which binding signal did it give?
The binding signal was 0.49 KA relative to UGCAUGU.

How did the binding signal turn out when B10 was run?
Its binding signal is 0.33 KA relative to UGCAUGU.

For B11, which binding signal is on record?
Its binding signal is 0.395 KA relative to UGCAUGU.

Which binding signal does the source give for B12 here?
Its binding signal is 0.165 KA relative to UGCAUGU.

How did the binding signal turn out when B13 was run?
The binding signal was 0.114 KA relative to UGCAUGU.

Which binding signal does the source give for B14 here?
Its binding signal is 0.15 KA relative to UGCAUGU.

With B15 as the binder, how does the binding signal read?
The binding signal was 0.095 KA relative to UGCAUGU.

With B16 as the binder, how does the binding signal read?
Its binding signal is 0.0708 KA relative to UGCAUGU.

B17 was tested. Which binding signal did it give?
Its binding signal is 0.0997 KA relative to UGCAUGU.

B18 was tested. Which binding signal did it give?
The binding signal was 0.0901 KA relative to UGCAUGU.

For B19, which binding signal is on record?
The binding signal was 0.164 KA relative to UGCAUGU.

Which binding signal does the source give for B20 here?
Its binding signal is 0.468 KA relative to UGCAUGU.

B21 was tested. Which binding signal did it give?
Its binding signal is 0.201 KA relative to UGCAUGU.

For B22, which binding signal is on record?
Its binding signal is 0.196 KA relative to UGCAUGU.

With B23 as the binder, how does the binding signal read?
The binding signal was 0.331 KA relative to UGCAUGU.

Which binding signal does the source give for B24 here?
Its binding signal is 0.119 KA relative to UGCAUGU.

For B25, which binding signal is on record?
Its binding signal is 0.374 KA relative to UGCAUGU.

With B26 as the binder, how does the binding signal read?
Its binding signal is 0.114 KA relative to UGCAUGU.

How did the binding signal turn out when B27 was run?
Its binding signal is 0.674 KA relative to UGCAUGU.

How did the binding signal turn out when B28 was run?
The binding signal was 0.0341 KA relative to UGCAUGU.

B29 was tested. Which binding signal did it give?
The binding signal was 0.114 KA relative to UGCAUGU.

Which binding signal does the source give for B30 here?
Its binding signal is 0.16 KA relative to UGCAUGU.

B31 was tested. Which binding signal did it give?
Its binding signal is 0.0545 KA relative to UGCAUGU.
